According to PubChem BioAssay AID1159580 (chemical genetic matrix, 2015):
Among all 5,500 compounds or so, about 2,000 (36%) were called active. Not shown: some 18% with an inconclusive outcome. Cut-off read from the data, not from the text of the source: active = normalized growth mostly below about 0.91 (no sharp cut-off); inconclusive = no clear call, values can overlap the other calls; inactive = mostly above about 0.92. Some of the results follow.

Assay: chemical genetic growth profiling, strain panel (AID 1159580);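 note: tested at 20 µM; growth read once vehicle control cultures reached saturation at 30 °C; 1 = growth at the plate median or of vehicle wells; lower values mean less growth of the strain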
Conditions: S. cerevisiae deletion strains, growth OD

Measured: normalized growth

CCOP(=S)(OCC)SCn1c(=O)oc2cc(Cl)ccc21
active: locus YBR009C, strain hhf1, stronger effect = lower value 1.35 [resistant] | locus YDR137W, strain rgp1, stronger effect = lower value 0.81
inactive: locus YAL013W, strain DEP1, stronger effect = lower value 1 | locus YAL021C, strain ccr4, stronger effect = lower value 0.957 | locus YAL026C, strain drs2, stronger effect = lower value 0.972 | locus YAL030W, strain snc1, stronger effect = lower value 0.947 | locus YBL061C, strain skt5, stronger effect = lower value 0.949 | locus YBR021W, strain FUR4, stronger effect = lower value 0.998 | locus YBR023C, strain chs3, stronger effect = lower value 0.946 | locus YBR171W, strain sec66, stronger effect = lower value 0.922 | locus YBR229C, strain ROT2, stronger effect = lower value 0.997 | locus YBR231C, strain swc5, stronger effect = lower value 0.956 | locus YBR279W, strain paf1, stronger effect = lower value 0.977 | locus YCL011C, strain gbp2, stronger effect = lower value 0.961 | locus YCL016C, strain dcc1, stronger effect = lower value 0.955 | locus YCL029C, strain bik1, stronger effect = lower value 0.985 | locus YCL061C, strain MRC1, stronger effect = lower value 0.956 | locus YCL069W, strain vba3, stronger effect = lower value 0.968 | locus YCR088W, strain abp1, stronger effect = lower value 0.961 | locus YDL005C, strain med2, stronger effect = lower value 0.968 | locus YDL035C, strain GPR1, stronger effect = lower value 0.987 | locus YDL040C, strain nat1, stronger effect = lower value 0.961 | locus YDL074C, strain BRE1, stronger effect = lower value 0.928 | locus YDL101C, strain DUN1, stronger effect = lower value 1.01 | locus YDL134C, strain PPH21, stronger effect = lower value 0.991 | locus YDL185W, strain tfp1, stronger effect = lower value 1 | locus YDL192W, strain arf1, stronger effect = lower value 0.989 | locus YDR001C, strain nth1, stronger effect = lower value 0.96 | locus YDR069C, strain doa4, stronger effect = lower value 0.956 | locus YDR101C, strain arx1, stronger effect = lower value 0.992 | locus YDR150W, strain NUM1, stronger effect = lower value 0.995 | locus YDR159W, strain sac3, stronger effect = lower value 0.97 | locus YDR162C, strain NBP2, stronger effect = lower value 0.987 | locus YDR195W, strain ref2 1.04 | locus YDR297W, strain sur2, stronger effect = lower value 0.943 | locus YDR318W, strain mcm21, stronger effect = lower value 0.993 | locus YDR334W, strain swr1, stronger effect = lower value 0.965 | locus YDR335W, strain msn5, stronger effect = lower value 0.974 | locus YDR388W, stronger effect = lower value 0.994 | locus YDR392W, strain spt3, stronger effect = lower value 0.872 | locus YDR502C, strain sam2, stronger effect = lower value 0.986 | locus YEL003W, strain gim4, stronger effect = lower value 0.961 | locus YEL037C, strain rad23, stronger effect = lower value 0.975 | locus YEL061C, strain CIN8 (second series), stronger effect = lower value 0.96 | locus YEL061C, strain CIN8, stronger effect = lower value 0.99 | locus YER015W, strain faa2, stronger effect = lower value 0.967 | locus YER016W, strain bim1, stronger effect = lower value 0.958 | locus YER110C, stronger effect = lower value 0.993 | locus YER111C, strain swi4, stronger effect = lower value 0.965 | locus YER155C, strain BEM2 (second series), stronger effect = lower value 0.952 | locus YER155C, strain BEM2, stronger effect = lower value 0.993 | locus YER167W, strain BCK2, stronger effect = lower value 1 | locus YFR010W, strain ubp6, stronger effect = lower value 0.979 | locus YGL078C, strain dbp3, stronger effect = lower value 0.984 | locus YGL086W, strain mad1, stronger effect = lower value 0.986 | locus YGL167C, strain pmr1, stronger effect = lower value 0.921 | locus YGL173C, strain kem1, stronger effect = lower value 0.943 | locus YGL227W, strain vid30, stronger effect = lower value 0.963 | locus YGL240W, strain doc1, stronger effect = lower value 0.935 | locus YGL248W, strain PDE1, stronger effect = lower value 0.985 | locus YGL253W, strain hxk2, stronger effect = lower value 0.961 | locus YGR078C, strain PAC10, stronger effect = lower value 0.994 | locus YGR135W, strain pre9, stronger effect = lower value 0.977 | locus YGR229C, strain SMI1, stronger effect = lower value 1.01 | locus YGR252W, strain gcn5, stronger effect = lower value 0.987 | locus YHR013C, strain ard1, stronger effect = lower value 1.01 | locus YHR027C, strain rpn1, stronger effect = lower value 0.959 | locus YHR030C, strain SLT2, stronger effect = lower value 0.984 | locus YHR079C, strain IRE1 (second series), stronger effect = lower value 0.996 | locus YHR094C, strain hxt1, stronger effect = lower value 0.994 | locus YHR129C, strain ARP1, stronger effect = lower value 0.986 | locus YHR142W, strain chs7, stronger effect = lower value 0.954 | locus YHR200W, strain rpn10, stronger effect = lower value 0.99 | locus YIL066C, strain RNR3, stronger effect = lower value 1.01 | locus YIL073C, strain SPO22, stronger effect = lower value 1.06 | locus YIL125W, strain kgd1, stronger effect = lower value 0.984 | locus YIR030C, strain dcg1, stronger effect = lower value 0.989 | locus YJL092W, strain hpr5, stronger effect = lower value 0.965 | locus YJL095W, strain BCK1 (second series), stronger effect = lower value 0.941 | locus YJL095W, strain BCK1, stronger effect = lower value 0.975 | locus YJL115W, strain asf1, stronger effect = lower value 0.969 | locus YJL129C, strain trk1, stronger effect = lower value 0.907 | locus YJL134W, strain LCB3, stronger effect = lower value 0.994 | locus YJL154C, strain vps35, stronger effect = lower value 0.972 | locus YJL164C, strain tpk1, stronger effect = lower value 0.943 | locus YJL166W, strain qcr8, stronger effect = lower value 0.942 | locus YJL168C, strain set2, stronger effect = lower value 0.991 | locus YJL187C, strain SWE1 (second series), stronger effect = lower value 1 | locus YJL187C, strain SWE1, stronger effect = lower value 0.95
